The campaign covered roughly 16,000 compounds. About 5,700 (36%) were called active. Not shown: some 24% with an inconclusive outcome. The list shows a part of the results. Unmarked numbers belong to inactive results. Calls follow the shape of the dose curve; as a rule, active = well fitted curve in the direction sought with a large enough effect; inconclusive = small, poorly fitted or top-dose-only effect, or effect the other way; inactive = no such curve, though single readings can be large or run the other way.

By AC50 is commonly meant the midpoint of the concentration-response curve, whichever way the signal moves.
% is scaled to controls: 0 for no effect and ±100 for the full control effect.

This assay deals with Cytochrome P450 1A2 (Homo sapiens) (UniProt P05177). Put plainly: Cytochrome panel assay with activity outcomes. The note with it: recombinant CYP, pro-luciferin dealkylation, luminescence, p450-cyp1a2; series mostly up to 57.1 µM; activity, negative = inhibition: at the top concentration.
Sequence of Cytochrome P450 1A2 (Homo sapiens) (P05177 whole entry, looked up): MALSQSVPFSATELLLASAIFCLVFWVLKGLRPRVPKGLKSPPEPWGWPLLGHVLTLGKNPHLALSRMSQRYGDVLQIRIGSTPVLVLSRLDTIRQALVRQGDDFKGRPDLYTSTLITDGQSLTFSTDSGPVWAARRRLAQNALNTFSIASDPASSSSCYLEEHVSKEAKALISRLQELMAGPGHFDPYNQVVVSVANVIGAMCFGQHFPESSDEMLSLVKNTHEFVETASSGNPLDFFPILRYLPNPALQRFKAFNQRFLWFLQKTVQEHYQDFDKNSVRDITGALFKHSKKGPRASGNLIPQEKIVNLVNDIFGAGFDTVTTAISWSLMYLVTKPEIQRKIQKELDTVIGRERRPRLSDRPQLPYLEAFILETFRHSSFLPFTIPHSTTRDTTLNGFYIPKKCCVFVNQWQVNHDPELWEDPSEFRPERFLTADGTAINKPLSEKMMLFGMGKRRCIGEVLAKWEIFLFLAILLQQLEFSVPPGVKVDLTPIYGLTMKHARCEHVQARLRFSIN
With `COc1cc(/C=C2/C(=N)N3C=CSC3=NC2=O)ccc1OCCCOc1c(C)cccc1C`, the AC50 is 3.55 µM (active). With `Cc1nc2sccc2c(=O)n1-c1cccc(Cl)c1`, the AC50 was 11.2 µM (active). Same read-out and setting: the result for `CNc1nc(-c2ccccc2Cl)nc2ccccc12` reads 0.126 µM (active).

Regarding `COCC(=O)N1CCC2(CC1)CN(C(=O)Nc1ccc(OC)cc1)C2`, the AC50 result was “inactive”.

Regarding `COC(=O)C1=C(NC(=O)c2cccc(OC)c2)CCS1`, the AC50 is 3.16 µM (active). Turning to `COCCN1C(=O)c2ccccc2C(C(=O)Nc2ccc3c(c2)OCCO3)C1c1ccc(F)cc1` (stereo not given), the “activity, negative = inhibition” value was -3.22%. Same read-out and setting: the result for `O=C(O)c1cccnc1C(=O)O` reads -5.13%. For the compound `CC(=O)NCCNc1ncncc1-c1ccc(N(C)C)cc1`, the AC50 was 6.31 µM (active).

In the case of `O=C(O)c1cc(N=Nc2ccc([N+](=O)[O-])cc2)ccc1O`, the activity, negative = inhibition was -15.2% [at 2.29 µM]. With `O=C(CC(=O)c1ccncc1)c1ccccc1`, the AC50 was 0.1 µM (active). Take `O=C(Cn1cnc2ccccc21)NC(c1ccccc1)c1ccccc1`: the “activity, negative = inhibition” value is -4.72%. In the case of `COc1ccc(NS(=O)(=O)c2ccc(I)cc2)cc1N1CCN(C)CC1`, the “activity, negative = inhibition” value was 5.42%.

For the compound `COCCNc1nc(-c2ccc(C(=O)N(C)C)cc2)nc2ccccc12`, the AC50 was 20 µM (active).

Turning to `Cc1ccc(CNCC(O)(c2ccc(F)cc2)c2ccc(F)cc2)cc1`, the “activity, negative = inhibition” value is -25.5%. For `CCc1c(C)sc(NC(=O)OC)c1C(N)=O`, the AC50 was 8.91 µM (active). In the case of `COc1ccc(OC(=O)c2ccncc2)cc1`, the AC50 is 6.31 µM (active). As to `CNc1ncnc2ccc(-c3ccccc3CN(C)C)cc12`, the AC50 was 3.16 µM (active). `Cc1cccc(CNc2cc(-c3cccc(NS(C)(=O)=O)c3)ncn2)c1`: the AC50 was 10 µM (active).

As for `O=C(O)[C@@H]1[C@@H](C(=O)NCc2cccnc2)[C@@H]2C=C[C@@H]1O2`, the “activity, negative = inhibition” value is -0.421% [at 2.29 µM]. Turning to `NC(N)=N[C@@H]1C(O)[C@H](N=C(N)N)[C@@H](O)C(O)[C@H]1O` (stereo not given in full), the “activity, negative = inhibition” value is -4.87% [at 2.29 µM]. With `Clc1ccc2c(c1)N(CCCN1CCCC13CCCCC3)c1ccccc1S2`, the activity, negative = inhibition is -6.18% [at 2.29 µM]. Consider `O=[n+]1c2c(n([O-])c3cc(F)c(F)cc31)CCCC2`, for which the AC50 is 14.1 µM (active). For `O=C(O)CCC(=O)c1ccc2ccc3cccc4ccc1c2c34`, the AC50 was 1.26 µM (active). As to `Cn1ncc([N+](=O)[O-])c1C(=O)Nc1ccc2c(c1)OCCO2`, the AC50 is 1.26 µM (active). For `CCc1nnc(NC(=O)CCC(=O)NCc2ccccc2OC)s1`, the “activity, negative = inhibition” value is 11%. On the same count and under the same terms, the result for `CS(=O)(=O)N(CC(=O)Nc1c(F)cccc1F)c1ccc(C23CC4CC(CC(C4)C2)C3)cc1` reads -15.3%. For the compound `Cn1c(=O)c2[nH]c(CCCCc3nc4c([nH]3)c(=O)n(C)c(=S)n4C)nc2n(C)c1=S`, the activity, negative = inhibition is -13.8% [at 2.29 µM]. On the same count and under the same terms, the result for `Fc1cccc(F)c1C(Nc1nncs1)Nc1nncs1` reads 12.3% [at 2.29 µM]; that for `Cc1ccc(-c2ccc(=O)n(CC(=O)NCCN3CCCCC3C)n2)cc1` (stereo not given), -19.8%; that for `Cc1cccc(C)c1NC(=O)C[N+](C)(C)C`, 0.715%.

`CNC(=O)c1sc(SC)cc1-c1ccc(Cl)cc1`: the AC50 is 0.355 µM (active). For the compound `C[C@@H](N=C(N)N)C(=O)O`, the “activity, negative = inhibition” value is -4.5% [at 11.4 µM].

Take `COc1ccc(-c2noc(C3CCCN(C(=O)c4ccccc4OC)C3)n2)cc1OC` (stereo not given): the “activity, negative = inhibition” value is -31.5%. Take `Fc1ccc(Nc2ncncc2-c2ccoc2)cc1`: the AC50 was 0.316 µM (active). Take `O=C(NC(=S)NNC(=O)c1cccs1)c1ccco1`: the “activity, negative = inhibition” value was 12.9%.

Regarding `COc1ccccc1CNCc1cccs1`, the AC50 was 0.251 µM (active). As for `COc1cccc([C@@H]2Oc3ccc(OC)cc3/C(=N/O[C@@H](C)CN3CCCc4nc(C)c(C)cc43)[C@@H]2O)c1`, the “activity, negative = inhibition” value is 2.03% [at 11.4 µM]. With `O=C(c1ccc2c(=O)n(CC3CCCO3)c(=S)[nH]c2c1)N1CCN(c2ccccc2)CC1` (stereo not given), the AC50 result is “inactive”. In the case of `CCCCNC(=O)CCn1c(=S)[nH]c2cc3c(cc2c1=O)OCO3`, the half-maximal activity concentration (AC50) is 2.51 µM (active).

Regarding `O=C(O)C1=CC(=C(c2ccc(O)c(C(=O)O)c2)c2ccc(O)c(C(=O)O)c2)C=CC1=O`, the AC50 was 10 µM (active).

As to `COc1ccc(CNC(=O)C2CSC(=O)C2)cc1` (stereo not given), the “activity, negative = inhibition” value was -0.484%.

On to `CN(C)S(=O)(=O)c1cccc(NC(=O)COC(=O)c2ccc(Br)o2)c1`, for which the AC50 is 14.1 µM (active). As to `COc1cccc(C2C3(C#N)C(N)=NC(OC)(OC)C23C#N)c1` (stereo not given), the “activity, negative = inhibition” value was -22.7%. Take `COc1ccccc1/C=N/NC(=O)CC(=O)Nc1ccc(Cl)c(Cl)c1`: the concentration at half-maximal activity (AC50) is 1.78 µM (active). As to `O=C(/C=C/c1ccco1)NC(=S)Nc1ccc(N2CCOCC2)c(Cl)c1`, the AC50 entry was “inactive”. Consider `Cc1noc(C)c1C(=O)N1CCC[C@@]2(CCN(Cc3nccs3)C2)C1`, for which the “activity, negative = inhibition” value is -4.72%.

Take `CCCNC(=O)OC[C@@H]1O[C@H](CCO/N=C(\C)CCC(=O)OC[C@@H]2O[C@H](c3ccccc3)C=C[C@@H]2Oc2ccc(OC)cc2)C=C[C@@H]1Oc1ccc(OC)cc1`: the activity, negative = inhibition was -2.5% [at 11.4 µM]. Consider `COc1cccc2cc(NC(=O)C3CCCCC3)c(=O)oc12`, for which the AC50 is 1.26 µM (active). Still for that read-out and setting: the result for `CCN(CC)CCc1nc(-c2ccccc2)no1` reads 5.01 µM (active). Same read-out and setting: the result for `Cn1c(=O)c(-c2ccc(Cl)cc2)nc2cnc(Oc3ccccc3)nc21` reads 0.2 µM (active).
